Results reported in PubChem BioAssay (EPA / NIEHS).
The source made the active and inactive calls. The calls were made as follows: active = hit-call score of the fitted dose curve at least 0.9, where 1 is the maximum; inactive = score below 0.9.

Legend:
[1] = ATG_CRE_CIS: Attagene CIS-FACTORIAL HepG2 Assay for human cAMP Responsive Element (CRE) binding protein 3 (AID 2282926); settings: HepG2 CRE cis-reporter, Attagene multiplexed mRNA; actives raise or lower the signal
Method in brief: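 HepG2 cells transiently transfected with cis-element-driven multiple reporter transcription units; CRE reporter mRNA measured 24 h after dosing by RT-PCR, 6-FAM labelling, HpaI digestion and capillary electrophoresis. Bidirectional fit versus DMSO baseline.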

[2] = biological target: CCAAT/enhancer-binding protein beta (Homo sapiens) (UniProt P17676); assay: ATG_C_EBP_CIS: Attagene CIS-FACTORIAL HepG2 Assay for human CCAAT/Enhancer Binding Protein (C/EBP) beta (AID 2282927); settings: HepG2 Attagene cis-factorial transcription factor reporter; actives raise or lower the signal
Sequence of CCAAT/enhancer-binding protein beta (Homo sapiens) (P17676 whole entry, looked up, the tested form may be a part): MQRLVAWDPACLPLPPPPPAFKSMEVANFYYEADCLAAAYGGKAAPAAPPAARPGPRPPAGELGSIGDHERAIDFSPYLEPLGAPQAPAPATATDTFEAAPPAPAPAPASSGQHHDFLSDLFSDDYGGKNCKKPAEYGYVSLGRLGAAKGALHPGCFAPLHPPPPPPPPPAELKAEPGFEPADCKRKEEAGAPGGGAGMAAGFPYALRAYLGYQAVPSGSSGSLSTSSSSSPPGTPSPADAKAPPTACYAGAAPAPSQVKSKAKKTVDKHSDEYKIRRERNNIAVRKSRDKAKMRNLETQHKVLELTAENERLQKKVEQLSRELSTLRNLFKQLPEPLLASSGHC
Method in brief: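 Chemical-treated HepG2 cells (24 h) bearing cis-regulated reporter constructs were processed for total RNA, then reverse transcription, PCR amplification, fluorescent primer extension and fragment analysis; gain- and loss-of-signal were fitted against DMSO.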

[3] = ATG_CMV_CIS: Attagene CIS-FACTORIAL HepG2 Assay for human CMV (Internal Marker) (AID 2282928); settings: HepG2 CMV promoter reporter, transcription factor profiling; actives raise or lower the signal;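 also: endpoint acts as a background internal control marker rather than a target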
Method in brief: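 Cell system: HepG2, transiently transfected multiple reporter units under cis promoters. Exposure: 24 h. Detection: RT-PCR, FAM labeling, HpaI digestion, capillary electrophoresis. Analysis: bidirectional, DMSO baseline.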

[4] = ATG_DR4_LXR_CIS: Attagene CIS-FACTORIAL HepG2 Assay for human Liver X Receptor (LXR), DR4 submotif (AID 2282929); settings: HepG2 Attagene DR4 cis-reporter, mRNA transcription; actives raise or lower the signal
Method in brief: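 The endpoint is DR4-element-driven reporter transcripts after 24 h chemical exposure of transfected HepG2 cells. These were measured via RT-PCR and capillary electrophoresis, and gain or loss of signal was fitted relative to DMSO controls.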

[5] = biological target: Aryl hydrocarbon receptor (Homo sapiens) (UniProt P35869); assay: ATG_Ahr_CIS: Attagene CIS-FACTORIAL HepG2 Assay for human Aryl Hydrocarbon Receptor (Ahr) (AID 2282930); settings: HepG2 AhR cis-factorial reporter transcription; actives raise or lower the signal
Sequence of Aryl hydrocarbon receptor (Homo sapiens) (P35869 whole entry, looked up): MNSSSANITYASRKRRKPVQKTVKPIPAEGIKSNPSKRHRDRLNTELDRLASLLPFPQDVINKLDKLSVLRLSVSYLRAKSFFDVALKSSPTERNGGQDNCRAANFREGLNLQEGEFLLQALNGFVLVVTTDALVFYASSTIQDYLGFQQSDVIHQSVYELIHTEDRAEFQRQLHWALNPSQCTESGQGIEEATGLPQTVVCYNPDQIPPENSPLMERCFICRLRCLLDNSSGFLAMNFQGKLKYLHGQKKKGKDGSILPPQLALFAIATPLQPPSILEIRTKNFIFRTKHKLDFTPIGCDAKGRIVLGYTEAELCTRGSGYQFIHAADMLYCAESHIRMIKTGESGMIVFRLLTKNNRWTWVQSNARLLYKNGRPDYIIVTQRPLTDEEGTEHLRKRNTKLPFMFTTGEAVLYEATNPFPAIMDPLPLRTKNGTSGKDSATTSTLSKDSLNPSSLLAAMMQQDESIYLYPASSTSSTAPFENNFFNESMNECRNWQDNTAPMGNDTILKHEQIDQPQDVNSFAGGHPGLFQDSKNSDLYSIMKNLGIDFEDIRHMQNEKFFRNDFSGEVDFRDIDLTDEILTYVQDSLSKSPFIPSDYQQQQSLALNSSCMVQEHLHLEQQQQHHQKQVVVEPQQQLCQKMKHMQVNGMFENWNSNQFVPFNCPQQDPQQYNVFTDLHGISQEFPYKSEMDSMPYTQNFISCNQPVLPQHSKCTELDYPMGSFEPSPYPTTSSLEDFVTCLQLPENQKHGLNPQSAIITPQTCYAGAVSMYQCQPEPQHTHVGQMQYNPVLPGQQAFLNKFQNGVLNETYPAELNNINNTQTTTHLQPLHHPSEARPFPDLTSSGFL
Method in brief: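 Following 24 h of chemical dosing, transfected HepG2 liver cells with cis-driven reporter units were lysed for RNA; reporter mRNA was quantified via RT-PCR and capillary electrophoresis, and responses fitted bidirectionally from DMSO.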

[6] = ATG_AP_1_CIS: Attagene CIS-FACTORIAL HepG2 Assay for human Activator Protein 1 (AP-1) (AID 2282931); settings: HepG2 Attagene cis-factorial AP-1 reporter mRNA; actives raise or lower the signal
Method in brief: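 Readout is reporter transcript level from endogenous transcription factor activity, quantified by RT-PCR with fluorescent primer extension and capillary electrophoresis. Transiently transfected HepG2 cells, 24 h exposure. Curves fitted both directions versus DMSO.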

[7] = ATG_AP_2_CIS: Attagene CIS-FACTORIAL HepG2 Assay for human Activator Protein 2 (AP-2) (AID 2282932); settings: HepG2 AP-2 cis-reporter, Attagene transcription factor profiling; actives raise or lower the signal
Method in brief: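 HepG2 cells were transiently transfected with multiple cis-promoter reporter transcription units and dosed for 24 h. Reporter mRNA was measured by RT-PCR with capillary electrophoresis fluorescence; bidirectional fits relative to DMSO baseline.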

[8] = biological target: Retinoic acid receptor alpha (Homo sapiens) (UniProt P10276); assay: ATG_DR5_RAR_CIS: Attagene CIS-FACTORIAL HepG2 Assay for human Retinoic Acid Receptor Alpha (RARE), DR5 submotif (AID 2282934); settings: HepG2 Attagene cis-factorial RARE DR5 reporter, mRNA; actives raise or lower the signal;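 as to AC50: reporter responds to endogenous RAR alpha beta and gamma in HepG2 not RARA alone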
Sequence of Retinoic acid receptor alpha (Homo sapiens) (P10276 whole entry, looked up): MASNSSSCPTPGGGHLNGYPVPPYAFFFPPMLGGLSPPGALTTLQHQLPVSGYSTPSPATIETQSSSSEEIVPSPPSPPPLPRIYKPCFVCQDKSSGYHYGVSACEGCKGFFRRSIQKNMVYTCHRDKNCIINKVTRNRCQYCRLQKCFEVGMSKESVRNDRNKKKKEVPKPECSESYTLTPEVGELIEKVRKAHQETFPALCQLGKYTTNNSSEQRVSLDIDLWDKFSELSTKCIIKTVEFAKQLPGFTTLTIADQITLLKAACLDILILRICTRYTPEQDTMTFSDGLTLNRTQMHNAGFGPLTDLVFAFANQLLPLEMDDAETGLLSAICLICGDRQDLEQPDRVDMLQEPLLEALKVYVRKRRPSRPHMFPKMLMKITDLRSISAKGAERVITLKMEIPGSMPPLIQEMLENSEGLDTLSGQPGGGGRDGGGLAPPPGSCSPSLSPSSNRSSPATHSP
Method in brief: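 Transfected HepG2 reporter cells are exposed to chemicals for 24 h. Then RNA is extracted and the DR5 element reporter transcript is measured by RT-PCR and capillary electrophoresis, with bidirectional curve fitting relative to DMSO.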

[9] = ATG_BRE_CIS: Attagene CIS-FACTORIAL HepG2 Assay for human Bone Morphogenetic Protein (BMP) Response Element (BRE) (AID 2282933); settings: HepG2 BMP response element reporter, Attagene transcription factor profiling; actives raise or lower the signal
Method in brief: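 Fluorescence-labelled reporter cDNA fragments, separated by capillary electrophoresis, gave the signal for this component of a 52-readout multiplex. HepG2 cells were transfected, exposed to chemicals for 24 h, and compared with DMSO using bidirectional fitting.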

Compound | AC50 [1] | AC50 [2] | outcome [3] | AC50 [4] | AC50 [5] | outcome [6] | outcome [7] | AC50 [8] | outcome [1] | outcome [2] | outcome [4] | outcome [5] | outcome [9] | outcome [8]
Cc1cc(O)c2c(c1)C(=O)c1cc(O)cc(O)c1C2=O | 8.7 µM (active) | 12.5 µM (active) | inactive | 44.8 µM (active) | 25.3 µM (active) | inactive | inactive | 17.6 µM (active) |  |  |  |  |  | 
C/C=C(\C)C(=O)OC/C=C(\C)CCC=C(C)C |  |  | inactive |  |  |  | inactive |  | inactive | inactive | inactive | inactive | inactive | inactive
CCCCCCC(O)CCOC(C)=O (configuration not stated) |  |  | inactive |  |  |  | inactive |  | inactive | inactive | inactive | inactive | inactive | 
O=S1(=O)CC=CC1 |  |  | inactive |  |  | inactive | inactive |  | inactive | inactive | inactive | inactive | inactive | inactive
CCC=C(C)C=O |  |  |  |  |  | inactive | inactive |  | inactive | inactive | inactive | inactive | inactive | 
C1=COCCC1 |  |  | inactive |  |  | inactive | inactive |  | inactive | inactive | inactive |  |  | inactive
CCCO[Si](OCCC)(OCCC)OCCC |  |  | inactive |  |  | inactive | inactive |  | inactive | inactive |  | inactive | inactive | 
CC12CCC(C1)C(C)(C)C2O (configuration not stated) |  |  | inactive |  |  | inactive | inactive |  | inactive | inactive | inactive |  | inactive | inactive
CCC(=O)OC(C)(C)C1CC=C(C)CC1 (configuration not stated) |  |  | inactive |  |  |  | inactive |  | inactive | inactive | inactive |  | inactive | 
O=C(O)c1ccco1 |  |  | inactive |  |  | inactive | inactive |  | inactive | inactive |  | inactive | inactive | 
CC1=CC(O)CC(C)(C)C1 (configuration not stated) |  |  | inactive |  | 44.9 µM (active) | inactive | inactive |  | inactive | inactive |  |  | inactive | inactive
CC(=O)CCc1ccc(O)cc1 |  |  | inactive |  |  | inactive | inactive |  | inactive | inactive |  |  | inactive | 
OCCN1CCOCC1 |  |  | inactive |  |  |  | inactive |  | inactive | inactive |  | inactive | inactive | inactive
CC(C)CCOC(=O)CC(C)C |  |  | inactive |  |  | inactive | inactive |  | inactive | inactive |  | inactive | inactive | 
